This note sets out measurements from PubChem BioAssay (Tox21).

Unmarked numbers belong to inactive results. Records with an inconclusive call do not appear. The source made the active and inactive calls. Unless noted, calls follow the shape of the dose curve; as a rule, active = well fitted curve in the direction sought with a large enough effect in the repeat runs; inconclusive = weak or mixed curves; inactive = no such curve, though single readings can be large; an effect the other way counts as inactive or inconclusive.

Assay [1] can be described thus: qHTS assay to identify small molecule antagonists of the estrogen receptor alpha (ER-alpha) signaling pathway using the BG1 cell line in the presence of 0.1 nM 17-beta-estradiol - cell viability counter screen (AID 1259241). Also: nearly all actives have a fitted effect of over 40% in size. Also: potency is read from the fitted curve at half-maximal effect. A digest of the protocol: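 VM7Luc4E2 cells (endogenous ER-alpha, 4×ERE-luciferase), hormone-starved 5 days in charcoal-stripped FBS, were treated with compounds plus 0.1 nM 17beta-estradiol for 22 hr at 37C; viability read in same wells as CellTiter-Fluor live-cell protease fluorescence.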

In assay [2] the target is Androgen receptor (Homo sapiens) (UniProt P10275). The assay can be described thus: qHTS assay to identify small molecule antagonists of the androgen receptor (AR) signaling pathway using the MDA cell line in the presence of 0.5 nM R1881 (AID 1259243). Also: potency is read from the fitted curve at half-maximal effect; nearly all actives have a fitted effect of over 50% in size. In outline:
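Reporter cells cultured without CO2 receive test chemicals, then 0.5 nM R1881 final; after 16 hr at 37C, ONE-Glo is added and light output recorded.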

Assay [3] in a line: qHTS assay to identify small molecule HDAC inhibitors (AID 1259364). Also: potency is read from the fitted curve at half-maximal effect.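 Also: wild-type HCT-116 cells with endogenous class I/II HDAC activity; nearly all actives have a fitted effect of over 45% in size.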 A digest of the protocol: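 Read-out: luminescence of HDAC-Glo I/II reagent, 30 min RT, reflecting class I/II deacetylase activity in whole HCT-116 cells pre-exposed 2 h to DMSO-dissolved compounds.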
Assay [4] is described as follows: qHTS assay to identify small molecule HDAC inhibitors - cell viability counter screen (AID 1259365). Also: series mostly up to about 92 µM; nearly all actives have a fitted effect of over 50% in size. In outline: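 Wild-type HCT-116 cells were seeded at 1,500 per well, incubated overnight at 37 C, then exposed to compounds in DMSO for 2hr. Viability was read by CellTiter-Glo luminescence after 30min at room temperature.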
Assay [5] is described as follows: qHTS assay to identify small molecule agonists of the sonic hedgehog signaling (Shh) pathway - cell viability counter screen (AID 1259366). Also: nearly all actives have a fitted effect of over 50% in size. Also: potency is read from the fitted curve at half-maximal effect. A digest of the protocol:
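NIH/3T3-derived 3T3 Gli1-Luc cells (stable Gli1-responsive firefly luciferase reporter) were seeded, rested 4 hr at 37 C/5% CO2, then exposed to compounds in DMSO for 24 hr; viability was read by CellTiter-Fluor fluorescence in the same wells.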

The nature of assay [6]: qHTS assay to identify small molecule antagonists of the sonic hedgehog signaling (Shh) pathway - cell viability counter screen (AID 1259367). Also: nearly all actives have a fitted effect of over 55% in size. In outline:
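Cells: 3T3 Gli1-Luc, 2,000/well, 4 hr pre-incubation. Compounds in DMSO, then conditioned medium. Incubation 24 hr, 37C, 5% CO2. CellTiter-Fluor at 23 hr, 1 hr, fluorescence.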

Assay [7] in a line: qHTS assay to identify small molecule agonists of the sonic hedgehog signaling (Shh) pathway (AID 1259368; calls by dose curve; also: nearly all actives have a fitted effect of over 15% in size; also: potency is read from the fitted curve at half-maximal effect). In outline:
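A Gli1 transcriptional response element controlled firefly luciferase in 3T3Gli1-Luc cells. Compounds and a positive control were added 4 hr after plating, and cells were incubated a further 24 hr at 37 C before luminescence detection.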

In assay [8] the target is Estrogen receptor beta (Homo sapiens) (UniProt Q92731). As to the kind of experiment: qHTS assay to identify small molecule agonists of the estrogen receptor beta (ER-beta) signaling pathway (AID 1259377; active = well fitted activation curve with a large enough effect in the signal ratio in the repeat runs, not every such curve was filed as active; the % refers to the signal ratio). In outline: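 ER-beta-UAS-bla HEK293T (GripTite) cells carrying a UAS-driven beta-lactamase reporter, in medium with 2% charcoal-stripped FBS, were exposed to compounds for 16 hr at 37C; LiveBLAzer B/G FRET substrate was then added and fluorescence read after 2 hours at room temperature.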
Estrogen receptor beta (Homo sapiens), sequence (Q92731 whole entry, looked up): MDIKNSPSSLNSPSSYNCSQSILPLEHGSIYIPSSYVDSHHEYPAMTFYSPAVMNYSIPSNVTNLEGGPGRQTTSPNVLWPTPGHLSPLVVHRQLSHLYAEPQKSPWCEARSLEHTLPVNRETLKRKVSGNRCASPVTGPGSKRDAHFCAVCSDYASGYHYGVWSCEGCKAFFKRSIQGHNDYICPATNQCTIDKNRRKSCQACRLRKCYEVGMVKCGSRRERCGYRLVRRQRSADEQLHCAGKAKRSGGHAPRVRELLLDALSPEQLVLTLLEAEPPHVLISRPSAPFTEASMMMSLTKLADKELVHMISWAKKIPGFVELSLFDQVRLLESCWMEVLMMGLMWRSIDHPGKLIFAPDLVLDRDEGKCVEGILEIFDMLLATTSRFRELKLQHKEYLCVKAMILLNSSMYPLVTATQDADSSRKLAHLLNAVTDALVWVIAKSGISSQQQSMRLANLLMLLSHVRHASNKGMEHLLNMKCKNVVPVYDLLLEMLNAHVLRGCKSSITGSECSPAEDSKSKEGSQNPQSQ

Assay [9] in a line: qHTS assay to identify small molecule agonists of the androgen receptor (AR) signaling pathway in the presence of an antagonist - cell viability counter screen (AID 1259379). Also: nearly all actives have a fitted effect of over 25% in size. Also: potency is read from the fitted curve at half-maximal effect. A digest of the protocol:
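Seed MDA-kb2 at 3,000 cells/well; incubate 5 hr, 37C, 0% CO2. Add nilutamide to 3.0uM final, then pin compounds at 15 concentrations. Incubate 16 hr. Add CellTiter-Fluor at 15 hr, read fluorescence after 1 hr.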

Assay [10] in a line: qHTS assay to identify small molecule agonists of the estrogen receptor beta (ER-beta) signaling pathway - cell viability counter screen (AID 1259380). Also: nearly all actives have a fitted effect of over 30% in size. In outline:
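CellTiter-Glo read, 30 min RT, same wells as bla assay; cells ER-beta-UAS-bla HEK293T; 16 hr compound, 37C; medium 2% charcoal-stripped FBS.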

In assay [11] the target is Androgen receptor (Homo sapiens) (UniProt P10275). As to the kind of experiment: qHTS assay to identify small molecule agonists of the androgen receptor (AR) signaling pathway in the presence of an antagonist (AID 1259381; calls by dose curve; also: nearly all actives have a fitted effect of over 15% in size). In outline:
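Test compounds at 15 concentrations were incubated for 16hr with MDA-kb2 reporter cells in presence of 3.0uM nilutamide (final). Signal: ONE-Glo luciferase luminescence.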

The nature of assay [12]: qHTS assay to identify small molecule antagonists of the estrogen receptor beta (ER-beta) signaling pathway - cell viability counter screen (AID 1259382). Also: series mostly up to about 92 µM; nearly all actives have a fitted effect of over 55% in size. In outline:
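In this multiplexed counter screen, cells were seeded at 2,000 per well in medium with 2% charcoal-stripped FBS and incubated 6 hr before compound and 1nM final E2 were added. Sixteen hours later, ATP-based luminescence reported viability.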

Assay [13] deals with Estrogen receptor (Homo sapiens) (UniProt P03372). The assay can be described thus: qHTS assay to identify small molecule agonists of the estrogen receptor alpha (ER-alpha) signaling pathway in the presence of an antagonist (AID 1259383; calls by dose curve; also: top concentration of the series differs between compounds; nearly all actives have a fitted effect of over 15% in size). A digest of the protocol: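 Stably transfected VM7Luc4E2 reporter cells, kept 5 days in charcoal-stripped serum, received ICI-182,780 at 10.0nM final before compound addition. Following 22hr incubation at 37C and 5% CO2, luciferase signal was read by luminescence.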
Estrogen receptor (Homo sapiens), sequence (P03372 whole entry, looked up): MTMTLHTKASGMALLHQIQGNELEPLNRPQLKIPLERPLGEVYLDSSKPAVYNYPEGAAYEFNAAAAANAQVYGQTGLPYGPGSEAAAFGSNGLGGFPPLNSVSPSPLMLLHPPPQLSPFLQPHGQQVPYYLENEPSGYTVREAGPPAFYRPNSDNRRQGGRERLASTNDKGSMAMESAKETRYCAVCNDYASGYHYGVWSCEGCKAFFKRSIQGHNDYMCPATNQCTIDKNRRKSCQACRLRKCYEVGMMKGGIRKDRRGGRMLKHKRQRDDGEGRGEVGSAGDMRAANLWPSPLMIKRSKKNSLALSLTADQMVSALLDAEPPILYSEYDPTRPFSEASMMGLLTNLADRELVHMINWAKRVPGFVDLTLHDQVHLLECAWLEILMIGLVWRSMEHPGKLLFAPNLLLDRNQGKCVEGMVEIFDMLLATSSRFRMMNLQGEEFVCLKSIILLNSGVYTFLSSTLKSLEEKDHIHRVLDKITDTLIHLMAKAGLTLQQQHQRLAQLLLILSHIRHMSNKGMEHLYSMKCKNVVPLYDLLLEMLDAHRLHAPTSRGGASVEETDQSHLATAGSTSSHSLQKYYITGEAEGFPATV

A short description of assay [14]: qHTS assay to identify small molecule agonists or antagonists of the thyroid stimulating hormone receptor (TSHR) signaling pathway - wild type cell line counter screen (AID 1259384; calls by dose curve). A digest of the protocol:
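Counter screen in untransfected Hek293: compounds (15-point titration, triplicate) plus phosphodiesterase inhibitor Ro20-1724 added after 18 h plating; 30 min RT. Intracellular cAMP via competitive d2/cryptate immunoassay, 1 h incubation.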

The target of assay [15] is Estrogen receptor (Homo sapiens) (UniProt P03372). As to the kind of experiment: qHTS assay to identify small molecule antagonists of the estrogen receptor alpha (ER-alpha) signaling pathway using the BG1 cell line in the presence of 0.1 nM 17-beta-estradiol (AID 1259244). Also: nearly all actives have a fitted effect of over 50% in size. Also: potency is read from the fitted curve at half-maximal effect. A digest of the protocol:
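Estradiol at 0.1 nM (final) stimulates the endogenous ER-alpha of VM7Luc4E2 cells carrying an ERE-driven luciferase; compounds are co-incubated 22 h at 37C and luciferase output quantified by luminescence.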

A short description of assay [16]: qHTS assay to identify small molecule antagonists of the sonic hedgehog signaling (Shh) pathway (AID 1259369; calls by dose curve; also: nearly all actives have a fitted effect of over 45% in size). A digest of the protocol:
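For antagonist detection, the reporter line received test compounds together with conditioned medium, incubated 24hr at 37 C, 5% CO2, then luminescence was recorded following 30min room-temperature luciferase reagent incubation.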

Assay [17] deals with Estrogen receptor beta (Homo sapiens) (UniProt Q92731). As to the kind of experiment: qHTS assay to identify small molecule antagonists of the estrogen receptor beta (ER-beta) signaling pathway (AID 1259378; active = well fitted inhibition curve with a large enough effect in the signal ratio in the repeat runs, not every such curve was filed as active; the % refers to the signal ratio). In outline:
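Antagonist mode: compounds added to beta-lactamase reporter HEK293T ER-beta-UAS cells stimulated with E2 (1nM final), 16 hr at 37C. LiveBLAzer B/G FRET substrate, 2 hours room temperature, fluorescence read-out.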

Assay [18] addresses Thyrotropin receptor (Homo sapiens) (UniProt P16473). As to the kind of experiment: qHTS assay to identify small molecule antagonists of the thyroid stimulating hormone receptor (TSHR) signaling pathway (AID 1259385; calls by dose curve; also: nearly all actives have a fitted effect of over 20% in size). In outline:
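Antagonist mode: compound-treated TSHR-expressing HEK293 cells were stimulated with 1.5 ng/mL TSH (final) in presence of Ro20-1724 for 30 min at RT. HTRF cAMP detection after 1 h; each compound tested at 15 concentrations, triplicate.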

Thyrotropin receptor (Homo sapiens), sequence (P16473 whole entry, looked up): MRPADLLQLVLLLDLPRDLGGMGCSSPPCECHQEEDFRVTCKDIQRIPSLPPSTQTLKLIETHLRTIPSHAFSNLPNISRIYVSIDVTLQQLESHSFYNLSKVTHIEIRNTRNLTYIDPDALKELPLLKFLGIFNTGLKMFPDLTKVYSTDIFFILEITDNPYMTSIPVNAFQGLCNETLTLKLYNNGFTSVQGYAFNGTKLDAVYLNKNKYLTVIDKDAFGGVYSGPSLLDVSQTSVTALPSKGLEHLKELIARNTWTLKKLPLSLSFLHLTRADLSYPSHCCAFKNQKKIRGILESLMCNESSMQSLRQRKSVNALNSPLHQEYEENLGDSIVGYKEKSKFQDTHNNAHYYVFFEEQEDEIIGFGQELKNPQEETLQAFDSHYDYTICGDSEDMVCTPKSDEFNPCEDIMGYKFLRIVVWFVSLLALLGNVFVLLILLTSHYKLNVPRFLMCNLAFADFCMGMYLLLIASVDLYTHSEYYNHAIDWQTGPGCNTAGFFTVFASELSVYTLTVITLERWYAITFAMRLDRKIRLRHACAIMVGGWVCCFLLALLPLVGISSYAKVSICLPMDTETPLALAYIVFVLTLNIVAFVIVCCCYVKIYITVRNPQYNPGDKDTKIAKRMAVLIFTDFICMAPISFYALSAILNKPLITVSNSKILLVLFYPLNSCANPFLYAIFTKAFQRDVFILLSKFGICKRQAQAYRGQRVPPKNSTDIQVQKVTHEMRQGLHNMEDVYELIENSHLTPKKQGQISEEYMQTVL
Androgen receptor (Homo sapiens), sequence (P10275 whole entry, looked up): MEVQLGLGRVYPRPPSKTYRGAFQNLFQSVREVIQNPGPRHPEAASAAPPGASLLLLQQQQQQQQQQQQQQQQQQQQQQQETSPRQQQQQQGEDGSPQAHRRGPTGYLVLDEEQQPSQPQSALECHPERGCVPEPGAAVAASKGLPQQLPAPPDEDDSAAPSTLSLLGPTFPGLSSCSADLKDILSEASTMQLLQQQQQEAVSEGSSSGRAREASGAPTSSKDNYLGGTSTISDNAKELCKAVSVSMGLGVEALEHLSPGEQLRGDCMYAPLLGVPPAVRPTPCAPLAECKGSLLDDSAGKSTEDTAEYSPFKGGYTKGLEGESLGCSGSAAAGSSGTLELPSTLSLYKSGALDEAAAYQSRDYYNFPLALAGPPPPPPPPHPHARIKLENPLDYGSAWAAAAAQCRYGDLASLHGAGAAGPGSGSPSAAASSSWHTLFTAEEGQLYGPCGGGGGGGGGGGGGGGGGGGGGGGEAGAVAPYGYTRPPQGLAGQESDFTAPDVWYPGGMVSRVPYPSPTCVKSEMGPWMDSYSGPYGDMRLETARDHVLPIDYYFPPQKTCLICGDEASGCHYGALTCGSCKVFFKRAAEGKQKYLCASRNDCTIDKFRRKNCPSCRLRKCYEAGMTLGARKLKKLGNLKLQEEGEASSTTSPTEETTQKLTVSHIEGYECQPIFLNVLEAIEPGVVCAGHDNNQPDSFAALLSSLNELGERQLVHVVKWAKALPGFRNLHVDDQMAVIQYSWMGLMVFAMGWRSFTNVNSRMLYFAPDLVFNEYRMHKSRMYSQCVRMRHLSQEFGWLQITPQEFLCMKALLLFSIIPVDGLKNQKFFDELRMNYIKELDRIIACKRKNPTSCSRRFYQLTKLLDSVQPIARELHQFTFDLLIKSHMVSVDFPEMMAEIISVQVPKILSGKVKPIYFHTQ

Take `COP(=S)(OC)Oc1cc(Cl)c(Br)cc1Cl`: the Potency result in assay [1], in assay [3], in [4], in assay [5], in assay [6] and in assay [7] was “inactive” each time. In addition, the Potency entry in assay [8], in [9], in [10], in assay [11], in assay [12] and in assay [13] was “inactive” throughout. The Potency in [2] was 54.5 µM (active). In assay [14], the call was inactive.
With `CC(=O)c1cc(C(C)(C)C)cc2c1CCC2(C)C`, the Potency result in [1], in assay [15], in assay [3], in [5], in [6] and in assay [7] was “inactive” throughout. Further, the Potency entry in [16], in assay [9], in [10], in assay [12] and in assay [13] was “inactive” throughout.
Turning to `C1CCC2CCCCC2C1` (stereo not drawn), the Potency result in assay [1], in assay [15], in assay [3], in assay [5], in assay [6] and in assay [7] was “inactive” each time. For the same molecule, the Potency result in [16], in [17], in assay [9], in [10], in assay [12] and in assay [13] was “inactive” each time.
On to `O=c1c(C2CC(c3ccc(-c4ccc(Br)cc4)cc3)Cc3ccccc32)c(O)sc2ccccc12` (stereo not drawn), for which the Potency entry in [1], in [3], in assay [4], in assay [5], in [6] and in [7] was “inactive” each time. The Potency entry in assay [8], in [11], in assay [12], in assay [13] and in assay [18] was “inactive” throughout. Also, the Potency in assay [15] was 13.3 µM (active); in [9], 29.8 µM (active). Moreover, the call in assay [14] was inactive.
On to `CC(C)CC(C)N` (stereo not drawn), for which the Potency result in assay [1], in assay [15], in assay [3], in assay [4], in assay [5] and in assay [6] was “inactive” throughout. Moreover, the Potency entry in [7], in assay [16], in [17], in assay [9], in assay [10] and in [12] was “inactive” in each case. For the same molecule, the Potency entry in assay [13] and in assay [18] was “inactive” throughout. Besides, in assay [14], the result was inactive.
For the molecule `ClC(Cl)=C(Cl)Cl`, the Potency result in assay [1], in assay [3], in assay [4], in [5], in assay [6] and in assay [7] was “inactive” throughout. The Potency result in assay [16], in assay [8], in assay [17], in [9], in [10] and in assay [12] was “inactive” each time. Besides, the call in assay [14] was inactive.
Turning to `CN(C)c1ccc(N=Nc2ccccc2)cc1`, the Potency in [1] was 54.5 µM (active); in assay [3], 4.33 µM (active); in assay [5], 27.3 µM (active); in [7], 1.72 µM (active); in assay [9], 48.6 µM (active). Also, the Potency result in [16] and in [12] was “inactive” each time. Besides, the call in assay [14] was inactive.
For `COCC(=O)N(c1c(C)cccc1C)[C@H](C)C(=O)OC`, the Potency entry in [1], in [15], in assay [3], in [4], in [5] and in [6] was “inactive” in each case. Further, the Potency result in assay [7], in assay [16], in assay [8], in assay [17], in assay [9] and in [10] was “inactive” throughout. For the same molecule, the Potency result in assay [12], in [13] and in [18] was “inactive” in each case. The molecule was classed as inactive in [14].
